# Measured values published in PMC8384837, “Expanding the binding specificity for RNA recognition by a PUF domain”.
# Where a chain is given by its changes, count along the chain named.
# How the values were obtained:
# Assay in all cases: yeast three-hybrid, YBZ-1, SC-Leu-His + 0.5 mM 3-AT, 4 days
# Conditions in all cases: tags: N-Gal4 AD-HA kept; label: inside an RPR1-promoter hybrid RNA with tandem MS2 sites; ssRNA
# PUM1 PUF domain R5-SFS = PUM1 PUF domain R5-SFS (Homo sapiens, UniProt Q14671 828-1176, C1007S;R1008F;Q1011S)
# Procedure, shortened: (§1)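 Repeat regions from input (SC-Leu) and selection (SC-Leu-His + 0.5 mM 3-AT) plates were PCR-amplified and Illumina-sequenced after four days of growth. The cells were strain YBZ-1 with a LexA–MS2 coat fusion and a HIS3 reporter, co-expressing Pumilio-1 PUF domain libraries and matching RNA elements from a centromeric plasmid. The interaction score is the log change in variant frequency from input to selection, taken in log2 with a pseudocount of 1 for absent variants.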
# PUM1 PUF domain R4-PHM = PUM1 PUF domain R4-PHM (Homo sapiens, UniProt Q14671 828-1176, N971P;Q975M)
# Procedure, shortened: as §1
# PUM1 PUF domain R6-RYA = biological target: T1, PUM1 PUF domain R6-RYA (Homo sapiens, UniProt Q14671 828-1176, N1043R;Q1047A)
# T1 sequence: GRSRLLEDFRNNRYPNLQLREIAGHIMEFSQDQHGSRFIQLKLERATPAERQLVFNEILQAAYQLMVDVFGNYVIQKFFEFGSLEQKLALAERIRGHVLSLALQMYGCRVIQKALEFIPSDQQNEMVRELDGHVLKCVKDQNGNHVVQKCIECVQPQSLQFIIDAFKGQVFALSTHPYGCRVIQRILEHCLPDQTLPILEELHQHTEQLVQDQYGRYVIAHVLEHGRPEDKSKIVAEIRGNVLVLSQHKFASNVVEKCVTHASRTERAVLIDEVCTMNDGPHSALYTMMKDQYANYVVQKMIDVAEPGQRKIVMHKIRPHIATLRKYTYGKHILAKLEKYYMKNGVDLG
# Procedure, shortened: as §1
# PUM1 PUF domain R5-LFQ = PUM1 PUF domain R5-LFQ (Homo sapiens, UniProt Q14671 828-1176, C1007L;R1008F)
# Procedure, shortened: as §1
# PUM1 PUF domain R6-SYM = biological target: T2, PUM1 PUF domain R6-SYM (Homo sapiens, UniProt Q14671 828-1176, N1043S;Q1047M)
# T2 sequence: T1 sequence with R216S, A220M
# Procedure, shortened: as §1
# PUM1 PUF domain R4-SRC = PUM1 PUF domain R4-SRC (Homo sapiens, UniProt Q14671 828-1176, N971S;H972R;Q975C)
# Procedure, shortened: as §1
# PUM1 PUF domain R8-RWR = PUM1 PUF domain R8-RWR (Homo sapiens, UniProt Q14671 828-1176, N1122R;Y1123W;Q1126R)
# Procedure, shortened: as §1
# PUM1 PUF domain R1-RYL = PUM1 PUF domain R1-RYL (Homo sapiens, UniProt Q14671 828-1176, S863R;R864Y;Q867L)
# Procedure, shortened: as §1
# PUM1 PUF domain R5-SAT = PUM1 PUF domain R5-SAT (Homo sapiens, UniProt Q14671 828-1176, C1007S;R1008A;Q1011T)
# Procedure, shortened: as §1
sequence,measurement,setting,value
GGCUAGAACUAGUGGAUCCCCCGGCGCCCGGCGGCUCGAGCCCGGGUAAGUGUCAAUAGUCUGCAUGCCGCCGGGCGCCAUGCCUGCAGGUCGACUCUAGAAAACAUG,binding signal,PUM1 PUF domain R5-SFS,3.78 log2 enrichment (interaction score)
GGCUAGAACUAGUGGAUCCCCCGGCGCCCGGCGGCUCGAGCCCGGGUAAGUGUAUAUAGUCUGCAUGCCGCCGGGCGCCAUGCCUGCAGGUCGACUCUAGAAAACAUG,binding signal,PUM1 PUF domain R4-PHM,5.12 log2 enrichment (interaction score)
GGCUAGAACUAGUGGAUCCCCCGGCGCCCGGCGGCUCGAGCCCGGGUAAGUGUAAAUAGUCUGCAUGCCGCCGGGCGCCAUGCCUGCAGGUCGACUCUAGAAAACAUG,binding signal,PUM1 PUF domain R4-PHM,4.14 log2 enrichment (interaction score)
same,binding signal,PUM1 PUF domain R6-RYA,3.02 log2 enrichment (interaction score)
same,binding signal,PUM1 PUF domain R5-LFQ,2.45 log2 enrichment (interaction score)
same,binding signal,PUM1 PUF domain R6-SYM,2.79 log2 enrichment (interaction score)
same,binding signal,PUM1 PUF domain R4-SRC,4.65 log2 enrichment (interaction score)
same,binding signal,PUM1 PUF domain R8-RWR,6.58 log2 enrichment (interaction score)
GGCUAGAACUAGUGGAUCCCCCGGCGCCCGGCGGCUCGAGCCCGGGUAAGUGUAAAUUGUCUGCAUGCCGCCGGGCGCCAUGCCUGCAGGUCGACUCUAGAAAACAUG,binding signal,PUM1 PUF domain R1-RYL,2.71 log2 enrichment (interaction score)
GGCUAGAACUAGUGGAUCCCCCGGCGCCCGGCGGCUCGAGCCCGGGUAAGUGUAAAUCGUCUGCAUGCCGCCGGGCGCCAUGCCUGCAGGUCGACUCUAGAAAACAUG,binding signal,PUM1 PUF domain R1-RYL,2.26 log2 enrichment (interaction score)
GGCUAGAACUAGUGGAUCCCCCGGCGCCCGGCGGCUCGAGCCCGGGUAAGUGUGAAUAGUCUGCAUGCCGCCGGGCGCCAUGCCUGCAGGUCGACUCUAGAAAACAUG,binding signal,PUM1 PUF domain R5-SAT,2.75 log2 enrichment (interaction score)
GGCUAGAACUAGUGGAUCCCCCGGCGCCCGGCGGCUCGAGCCCGGGUAAGCGUAAAUAGUCUGCAUGCCGCCGGGCGCCAUGCCUGCAGGUCGACUCUAGAAAACAUG,binding signal,PUM1 PUF domain R8-RWR,7 log2 enrichment (interaction score)
